According to PMC8384837, “Expanding the binding specificity for RNA recognition by a PUF domain”:

These sequences were tested against PUM1 PUF domain R1-KRS (Homo sapiens, UniProt Q14671 828-1176, S863K;Q867S) (assay: yeast three-hybrid, YBZ-1, SC-Leu-His + 0.5 mM 3-AT, 4 days). Settings: tags: N-Gal4 AD-HA kept; label: inside an RPR1-promoter hybrid RNA with tandem MS2 sites; ssRNA.
Summary of the method: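 Repeat regions from input (SC-Leu) and selection (SC-Leu-His + 0.5 mM 3-AT) plates were PCR-amplified and Illumina-sequenced after four days of growth. The cells were strain YBZ-1 with a LexA–MS2 coat fusion and a HIS3 reporter, co-expressing Pumilio-1 PUF domain libraries and matching RNA elements from a centromeric plasmid. The interaction score is the log change in variant frequency from input to selection, taken in log2 with a pseudocount of 1 for absent variants.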

Row | Sequence | binding signal
1 | GGCUAGAACUAGUGGAUCCCCCGGCGCCCGGCGGCUCGAGCCCGGGUAAGUGUAAAUCGUCUGCAUGCCGCCGGGCGCCAUGCCUGCAGGUCGACUCUAGAAAACAUG | 5.16 log2 enrichment (interaction score)
2 | GGCUAGAACUAGUGGAUCCCCCGGCGCCCGGCGGCUCGAGCCCGGGUAAGUGUAAAUUGUCUGCAUGCCGCCGGGCGCCAUGCCUGCAGGUCGACUCUAGAAAACAUG | 4.93 log2 enrichment (interaction score)
3 | GGCUAGAACUAGUGGAUCCCCCGGCGCCCGGCGGCUCGAGCCCGGGUAAGUGUAAAUGGUCUGCAUGCCGCCGGGCGCCAUGCCUGCAGGUCGACUCUAGAAAACAUG | 2.96 log2 enrichment (interaction score)
